Laboratory results from PubChem BioAssay (EPA / NIEHS).
Active and inactive are the calls of the source. How the source made its calls: active means hit-call score of the fitted dose curve at least 0.9, where 1 is the maximum; inactive means score below 0.9.

Read-out: Interferon-gamma inducible Protein 10 (IP10), CXCL10 (gene 3627)
Test: BSK_hDFCGF_IP10: BioMAP Diversity Plus: hDFCGF Assay for Interferon-gamma inducible Protein 10 (IP10) Biomarker Activity (AID 2283053)
Conditions: primary human foreskin fibroblasts; actives raise or lower the signal
Procedure: BSK_hDFCGF is a cell-based, multiplexed-readout assay that uses foreskin fibroblast, a human skin primary cell, with measurements taken at 24 hours after chemical dosing in a 96-well plate.BSK_hDFCGF_IP10 is an assay component measured in the BSK_hDFCGF assay. It measures IP-10 antibody related to regulation of gene expression using ELISA technology.Data from the assay component BSK_hDFCGF_IP10 was analyzed into 1 assay endpoint. This assay endpoint, BSK_hDFCGF_IP10, was analyzed with bidirectional fitting relative to DMSO as the negative control and baseline of activity. Using a type of binding reporter, gain or loss-of-signal activity can be used to understand changes in the signaling as they relate to the gene CXCL10. Furthermore, this assay endpoint can be referred to as a primary readout, because this assay has produced multiple assay endpoints where this one serves a signaling function. To generalize the intended target to other relatable targets, this assay endpoint is annotated to the cytokine intended target family, where the subfamily is chemotactic factor.
The levels of cell surface (or secreted, indicated by the prefix "s") biomarker endpoints were measured by ELISA. Overt cytotoxicity to cells in confluent adherent cultures (all systems other than the BT system) was assessed by measuring total protein levels using sulforhodamine B (SRB) staining in parallel cultures at the time of biomarker measurements, indicated as SRB endpoints. For proliferation assays for adherent cell types, individual cell types are cultured at sub-confluence and relative cell numbers quantified by SRB staining at time points optimized for each system (48 h: 3C and CASM3C systems; 72 h: BT and HDF3CGF systems; 96 h: SAg system). SRB was performed by staining cells with 0.1% SRB after fixation with 10% TCA and reading wells at 560 nm.Viability and proliferation of PBMC (T cells) was quantified by Alamar Blue reduction for the SAg and BT systems. For PBMC viability (referred to as PBMC Cytotoxicity within the assay endpoint names), cells were plated (75,000/well in a 96-well plate) and then chemical samples added for 1 h before addition of activators, SEB and TSST-1 (20 ng/mL final concentration each). Cells were incubated for 90 h. Then, Alamar Blue (20 uL/well) (Invitrogen, Cat DAL1100) was added for 6 h, and the plates were read with a fluorescence microplate reader at 546/580 nm (excitation/emission). For PBMC proliferation, cells were plated and activated as above but incubated for only 16 h prior to addition of Alamar Blue. Plates were read after 6 h.

SMILES	outcome	AC50
C=CC(=C)CC/C=C(\C)CCC=C(C)C	inactive	–
C=COC(=O)C(C)(C)CCCCCC	–	35 µM (active)
OCCN1CN(CCO)CN(CCO)C1	–	20 µM (active)
Cc1cccc2c1ccc1ccccc12	inactive	–
C=CC(C)(CCC=C(C)C)OC(C)=O (stereo not given)	inactive	–
CCC(C)c1ccccc1O (stereo not given)	inactive	–
CC(C)(C)c1ccc(O)c(O)c1	–	32.3 µM (active)
C=CC(=O)OCCC(F)(F)C(F)(F)C(F)(F)C(F)(F)C(F)(F)C(F)(F)C(F)(F)C(F)(F)F	inactive	–
O=C(NO)c1ccccc1	inactive	–
CS(=O)(=O)c1ccc([C@@H](CC2CCCC2)C(=O)Nc2cnccn2)cc1Cl	inactive	–
O=C(CC(=O)C(F)(F)C(F)(F)C(F)(F)F)c1cccs1	inactive	–
CC(=O)Nc1ccc(O)cc1	inactive	–
O=C(O)CCC(F)(F)C(F)(F)C(F)(F)C(F)(F)C(F)(F)C(F)(F)F	inactive	–
Cc1ccc(C(=O)c2ccccc2)cc1	–	33.1 µM (active)
CCOC(=O)CN[C@@H](C(=O)N1CC[C@H]1C(=O)NCc1ccc(/C(N)=N/O)cc1)C1CCCCC1	inactive	–
CN(C)c1ccc(C(=C2C=CC(=[N+](C)C)C=C2)c2ccccc2)cc1	–	0.0138 µM (active)
O=P(O)(O)CCC(F)(F)C(F)(F)C(F)(F)C(F)(F)C(F)(F)C(F)(F)F	inactive	–
COC1=CC(=O)C[C@@H](C)[C@]12Oc1c(Cl)c(OC)cc(OC)c1C2=O	inactive	–
CCCCC=O	inactive	–
CCCCc1oc2ccccc2c1C(=O)c1cc(I)c(OCCN(CC)CC)c(I)c1	–	8.78 µM (active)

SMILES	outcome	AC50
O=C1OC2(c3ccccc31)c1cc(I)c(O)c(I)c1Oc1c2cc(I)c(O)c1I	–	16 µM (active)
CCCCCCCCCCCCOS(=O)(=O)O	–	26.3 µM (active)
Oc1cc2ccccc2cc1O	inactive	–
CCCCCCCCCCCCCCC	inactive	–
O=C(NCc1ncc(C(F)(F)F)cc1Cl)c1c(Cl)cccc1Cl	inactive	–
CCCCCCCCCCCCCCCCCC[N+](C)(C)Cc1ccccc1	–	0.795 µM (active)
O=C(CCCN1CCC(O)(c2ccc(Cl)cc2)CC1)c1ccc(F)cc1	inactive	–
COc1cccc(O)c1	inactive	–
O=C(O)CCC(F)(F)C(F)(F)C(F)(F)C(F)(F)C(F)(F)F	inactive	–
Clc1ccc(Nc2nnc(Cc3ccncc3)c3ccccc23)cc1	inactive	–
CCCCC(CC)C(=O)O (stereo not given)	inactive	–
NC(=NCCCCCCN=C(N)/N=C(\N)Nc1ccc(Cl)cc1)/N=C(\N)Nc1ccc(Cl)cc1	–	8.17 µM (active)
O=C1c2ccc(O)c(O)c2C(=O)c2c(O)ccc(O)c21	inactive	–
CCCCCc1ccc(O)cc1	–	33.2 µM (active)
CN(C)CCOC(c1ccccc1)c1ccccc1	–	33.6 µM (active)
CC[N+](CC)(CC)Cc1ccccc1	inactive	–
Cc1ccc(N=Nc2c(O)ccc3ccccc23)c(C)c1	–	10 µM (active)
O=C(c1ccccc1)c1ccccc1	inactive	–
Oc1ccc(Cc2ccccc2O)cc1	inactive	–
COCN(COC)c1nc(N(COC)COC)nc(N(COC)COC)n1	inactive	–
